Assay outcomes from PubChem.
Hits are enriched below; roughly 12% of the tested compounds scored in any of these assays.
JMJD2A Tudor – qHTS Assay for Inhibitors of JMJD2A-Tudor Domain. Lysine-specific demethylase 4A (Homo sapiens), O75164. AlphaScreen JMJD2A-Tudor / H3K4me3 peptide binding. Potency, µM (highest dose often 114 µM), inactives show top-dose activity change, negative = inhibition, actives largely listed as inhibitors. 4.4% of 390,000 active. AID 504339, 2011; further: on the % scale 0 is the no-effect control and ±100 the full control effect; nearly all actives have a fitted effect of over 50% in size
Sfp PPTase inh – qHTS Assay for Inhibitors of Bacillus subtilis Sfp phosphopantetheinyl transferase (PPTase); 4'-phosphopantetheinyl transferase ffp (Bacillus subtilis), Q9F4F7; Biochemical Sfp PPTase activity, qHTS; Potency, µM, inactives show largest response in the series, negative = inhibition, most hits filed as inhibitors; 3.5% of 310,000 active; AID 1490, 2009;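 further: the enzyme is Sfp with the accession as filed and its product quenches rhodamine fluorescence; 0% = enzyme reaction without inhibitor and -100% = no enzyme wells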
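Buffer: 50 mM Hepes-Na pH 7.6, 10 mM MgCl2, 0.01% Nonidet P-40, 0.01% BSA. Enzyme 15 nM, pre-exposed to compound 15 min; substrates then added and fluorescence change tracked over 30 min.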
L3MBTL1 block – qHTS Assay for the Inhibitors of L3MBTL1 | Potency, µM (series often up to 57.1 µM), for the others: top-dose activity, negative = inhibition, usual class: inhibitors | AlphaScreen L3MBTL1–H3K9me1 peptide binding | Lethal(3)malignant brain tumor-like protein 1 (Homo sapiens), Q9Y468 | 0.66% of 230,000 active; further: on the % scale 0 is the no-effect control and ±100 the full control effect; nearly all actives have a fitted effect of over 60% in size
Target sequence (Q9Y468 whole entry, looked up): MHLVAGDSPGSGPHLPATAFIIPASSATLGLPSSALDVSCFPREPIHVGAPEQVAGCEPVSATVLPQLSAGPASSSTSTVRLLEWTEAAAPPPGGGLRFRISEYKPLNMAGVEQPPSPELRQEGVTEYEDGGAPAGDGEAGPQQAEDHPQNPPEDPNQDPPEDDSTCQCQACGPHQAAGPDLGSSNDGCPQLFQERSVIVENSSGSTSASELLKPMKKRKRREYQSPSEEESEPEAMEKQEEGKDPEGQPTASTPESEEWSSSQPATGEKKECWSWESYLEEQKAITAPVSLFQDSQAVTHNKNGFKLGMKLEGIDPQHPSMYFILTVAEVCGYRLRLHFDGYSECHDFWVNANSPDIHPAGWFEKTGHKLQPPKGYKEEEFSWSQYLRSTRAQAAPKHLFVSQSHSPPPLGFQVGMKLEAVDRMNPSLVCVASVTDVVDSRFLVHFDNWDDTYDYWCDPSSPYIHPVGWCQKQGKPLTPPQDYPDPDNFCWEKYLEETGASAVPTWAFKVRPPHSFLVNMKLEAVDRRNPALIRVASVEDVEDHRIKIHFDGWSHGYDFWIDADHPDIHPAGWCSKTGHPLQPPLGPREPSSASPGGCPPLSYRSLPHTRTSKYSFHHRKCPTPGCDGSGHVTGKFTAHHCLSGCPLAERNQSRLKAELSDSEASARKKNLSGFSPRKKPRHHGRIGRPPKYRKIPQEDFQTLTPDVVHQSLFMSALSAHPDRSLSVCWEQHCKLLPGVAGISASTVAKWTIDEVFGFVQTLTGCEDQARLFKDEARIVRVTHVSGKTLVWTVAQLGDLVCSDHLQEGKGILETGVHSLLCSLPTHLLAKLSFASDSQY
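Read-out is AlphaScreen signal from streptavidin donor and nickel chelate acceptor beads (10 ug/mL final each) bridging L3MBTL1 (50 nM) and biotinylated K9-monomethylated H3(1-15) peptide (75 nM), after 30 min compound exposure at room temperature.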
BAZ2B inh – qHTS Assay for Inhibitors of BAZ2B. Bromodomain adjacent to zinc finger domain protein 2B (Homo sapiens), Q9UIF8. Potency, µM (highest dose often 114 µM), for inactives: at the highest dose activity change, negative = inhibition, usual class: inhibitors. 4.4% of 360,000 active. AlphaScreen BAZ2B-H3K14Ac peptide displacement; further: on the % scale 0 is the no-effect control and ±100 the full control effect; nearly all actives have a fitted effect of over 60% in size
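AlphaScreen displacement: compounds (up to 110uM) incubated 30 min at room temperature with a preformed 50 nM BAZ2B/50 nM biotinylated H3K14Ac peptide complex in PBS pH 7.4 with Tween-20. Donor and acceptor beads at 10 ug/mL final added, 20 min light-protected before reading.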
HP1b binding inh – HTS for Inhibitors of HP1-beta Chromodomain Interactions with Methylated Histone Tails; Chromobox protein homolog 1 (Homo sapiens), P83916; AlphaScreen HP1-beta / biotin-H3K9me3 peptide binding; Potency, µM (titrated, usually from 114 µM), without a hit: at the top dose activity change, negative = inhibition, hits mostly inhibitors; 0.56% of 390,000 active; AID 540317, 2011; further: nearly all actives have a fitted effect of over 70% in size
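Compound inhibition of the preformed complex between 50 nM HP1-beta and 50 nM biotinylated H3K9me3 peptide was read by AlphaScreen. Buffer was PBS pH 7.4 with 0.01% Tween-20. Incubations ran 30 min at room temperature, with 10 ug/mL donor/acceptor beads.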
G9a block – qHTS Assay for Inhibitors of Histone Lysine Methyltransferase G9a; G9a H3K9 monomethylation, AlphaScreen, 2 h; Histone-lysine N-methyltransferase EHMT2 (Homo sapiens), Q96KQ7; 8.8% of 350,000 active; Potency, µM (titrated, usually from 102 µM), for the others: at the highest dose activity, negative = inhibition, actives largely listed as inhibitors; AID 504332, 2011; further: on the % scale 0 is the no-effect control and ±100 the full control effect; nearly all actives have a fitted effect of over 75% in size
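Chemiluminescent proximity detection of H3K9 monomethylation, read after 10 min bead incubation in the dark. Reaction: 20 nM G9a, 500 nM biotin-H3K9 peptide, 20 uM SAM cofactor, 2 h, room temperature, following 15 min enzyme-compound preincubation.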
An asterisk follows results filed as active; ? = inconclusive; . = no result given; [ ] = another dose, or the depositor's remark. The call rests on the fitted dose curve; in most records, active means well fitted curve in the direction sought with a large enough effect; inconclusive means small, poorly fitted or top-dose-only effect, or another doubt; inactive means no such curve, though single readings can be large; an effect the other way counts as inactive or inconclusive. Potency means the concentration at half of the fitted maximal effect.

SMILES	JMJD2A Tudor	Sfp PPTase inh	L3MBTL1 block	BAZ2B inh	HP1b binding inh	G9a block
COc1cccc(N2CCN(C3C4CC5CC(C4)CC3C5)CC2)c1 (stereo unspecified)	-12%	-7%	.	?	17%	50µM*
c1ccc(COc2ccc(OCCN3CCCC3)cc2)cc1	?	-5%	-3%	-12%	1%	?
C#CCOCCOCCOCCNc1nc(N2CCN(C(=O)[C@H]([C@@H](C)O)n3cc(CCCCN)nn3)CC2)nc(N2CCN(C(=O)[C@H](CCCCN)n3cc(CC(C)O)nn3)CC2)n1 (stereo partly specified)	-35%	.	3%	-1%	15%	-13%[2.33 µM]
COc1ccc(-n2c(Cc3cccn3C)nnc2SCC(=O)Nc2ccccc2)cc1	?	-1%	-17%	?	-18%	28µM*
COCCN(CCOC)S(=O)(=O)c1ccc(C(=O)Nc2ccc([N+](=O)[O-])cc2OC)cc1	-17%	45µM*	6%	-11%	37%	4%
Cc1ccc(C(=O)N/C(=C\c2ccco2)C(=O)N2CCCCC2)cc1	-20%	0%	.	-13%	?	45µM*
CC(C)(/C=N/O)/[N+]([O-])=C/c1ccccc1	-7%	8%	15%	-7%	37%	50µM*
CCOc1ccccc1NC(=O)CSC1=NN2CCCC(=O)N=C2S1	1%	22%	.	-37%	18%	40µM*
COc1ccc(OC)c(CNc2nc3ccccc3n2CCN2CCCCC2)c1	?	79µM*	.	-39%	-7%	?
CCc1nn(CC(=O)Nc2ccc(C)c(F)c2)c(=O)c2cc3cc(C)ccc3n12	-12%	.	.	-4%	15%	-2%[59 µM]
Cc1nnc(N/N=C/c2cccc(C(F)(F)F)c2)n1N	-1%	7%	.	?	34%	21%
COc1ccc(NC(=O)Cn2c(SCc3ccc(C)cc3)nc3cccnc32)c(OC)c1	-9%	.	.	-3%	29%	-33%[59 µM]
Cc1ccc2nc(NC(=O)CN3C(=O)NC4(CCCC4)C3=O)sc2c1	-11%	.	7%	5%	30%	?
O=C(OCc1nc2ccccc2[n+]([O-])c1C(=O)c1ccccc1)c1cccs1	79µM*	-8%	-7%	?	-18%	?
COc1ccc(NC(=S)N(CCCN2CCOCC2)Cc2cn(C)c3ccccc23)cc1OC	-27%	-16%	-5%	?	-3%	50µM*
NNc1ncnc2sc3c(c12)CCC3	22µM*	?	-18%	18µM*	-2%	-13%
C[N+]1(CC(=O)OCCCC2CCCCC2)CCCC1	?	-2%	7%	-25%	?	56µM*
CCOC(=O)CC(CC(C)=O)C(=O)OCC (stereo unspecified)	.	-13%	.	.	.	.
O=C(CSc1nnc(CNC(=O)c2ccccc2)o1)c1ccccc1	-5%	11%	.	-2%	16%	18%
Cc1ccc(C(=O)N2CCN(c3cccc(Cl)c3)CC2)cc1C	-21%	?	.	4%	18%	2%[12.7 µM]
C#CCOCCOCCOCCNc1nc(N2CCN(C(=O)[C@H](Cc3ccc(O)cc3)n3cc([C@@H](N)C(C)CC)nn3)CC2)nc(N2CCN(C(=O)[C@H](Cc3cc4ccccc4[nH]3)n3cc([C@@H](N)Cc4ccc(O)cc4)nn3)CC2)n1 (stereo partly specified)	.	56µM*	.	32µM*	.	?
CCCCn1c(N)c(N(CC)C(=O)CSCc2ccc(C)cc2)c(=O)[nH]c1=O	8%	6%	.	2%	30%	.
CC(C)=CCC1=C(O)[C@](O)(CC=C(C)C)C(=O)C(C(=O)CC(C)C)=C1O	.	-2%	.	.	.	.
Oc1c(CN2CCc3ccccc3C2)cc(Cl)c2cccnc12	25µM*	-22%	.	8.9µM*	26%	45µM*
CCCn1c(C(C)Nc2nc(-c3ccc(C)cc3)cs2)nc2ccccc21 (stereo unspecified)	?	-9%	-7%	?	-3%	89µM*
SMILES	JMJD2A Tudor	Sfp PPTase inh	L3MBTL1 block	BAZ2B inh	HP1b binding inh	G9a block
O=C(O)c1cc(-c2ccc(N3CCOCC3)cc2)nn1-c1ccc(F)cc1F	-14%	13%	5%	4%	17%	45µM*
CCCCCn1c(=O)[nH]c2cc(C(=O)N3CCN(c4cccc(C)c4)C(C)C3)ccc2c1=O (stereo unspecified)	-16%	.	.	-1%	20%	-2%[59 µM]
CCOC(=O)Cc1[nH]nc2c1C(c1ccsc1)C(C#N)=C(N)O2 (stereo unspecified)	-10%	15%	2%	-4%	44%	5%
O=C1/C(=C/c2ccc(O)c(O)c2)Oc2cc(O)ccc21	-30%	?	.	56µM*	-4%	?
O=C(CCl)Nc1cc(SCC(O)CO)cc([N+](=O)[O-])c1 (stereo unspecified)	-24%	71µM*	-14%	-36%	46%	50µM*
CC1CCN(C(=O)c2ccc3c(c2)N(Cc2ccccc2F)C(=O)c2ccccc2S3(=O)=O)CC1	-21%	.	.	-38%	18%	-7%[59 µM]
O=c1[nH]c(SCc2n[nH]c(=S)n2-c2ccccc2)nc2sc3c(c12)CCC3	56µM*	?	.	-33%	-8%	2µM*
CC(=O)c1ccc(-n2c(-c3cc(-c4ccsc4)n[nH]3)n[nH]c2=S)cc1	?	-36%	11%	-35%	10%	1.1µM*
Cc1ccc(OCC(O)CN2CCN(c3ccccn3)CC2)c(C)c1 (stereo unspecified)	-9%	-3%	-9%	-26%	21%	50µM*
Cn1c2cc(C=O)sc2c2cnn(Cc3ccccc3F)c(=O)c21	-18%	.	.	.	.	.
CCOC(=O)C1=C(C)NC(=O)NC1C (stereo unspecified)	-12%	16%	8%[11.4 µM]	3%	10%	4%[12.7 µM]
Cn1nnc(C(O)CN2CCOCC2)n1 (stereo unspecified)	3%	0%	-15%	-7%	36%	79µM*
COC(=O)C#CC(=O)OC	.	15%	.	.	.	.
CCCNC1=C(N(C(C)=O)c2cccc(F)c2)C(=O)c2ccccc2C1=O	-25%	19%	-19%	-43%	-15%	4%[59 µM]
CCc1cccc(C)c1NC(=O)CCS(=O)(=O)c1ccc2c(c1)oc(=O)n2C	79µM*	.	.	3%[57.1 µM]	?	10µM*
COc1ccc2oc(C(=O)NCC(c3ccco3)N(C)C)c(C)c2c1 (stereo unspecified)	-27%	.	-19%	50µM*	-9%	?
